Results from PubChem BioAssay (NCATS).
Records with an inconclusive call do not appear. Values without a mark were called inactive. Calls of active or inactive are those of the source. Calls follow the shape of the dose curve; as a rule, active = well fitted curve in the direction sought with a large enough effect; inconclusive = small, poorly fitted or top-dose-only effect, or another doubt; inactive = no such curve, though single readings can be large; an effect the other way counts as inactive or inconclusive. *1 amine or outer side, *2 acyl side, *3 side chain or, on linkers, in order; H or OH if unused. Where a SMILES comes first, the peptide text is derived from it. Bridges are numbered along the chain shown (N, C = ends). X6 = O=C(CCC[*:2])[*:1]
% is scaled to controls: 0 for no effect and ±100 for the full control effect.

What follows are compounds tested against Calcium and integrin-binding protein 1 (Homo sapiens) (UniProt Q99828) (assay: Confirmatory qHTS for Identification of Calcium Integrin Binding Protein 1 (CIB1) Competitor (AID 1508617; also: nearly all actives have a fitted effect of over 65% in size; also: potency is read from the fitted curve at half-maximal effect)). Conditions: CIB1 binding competition assay, biochemical qHTS; series mostly up to 114 µM; activity change, negative = inhibition: at the top concentration.
Chain of Calcium and integrin-binding protein 1 (Homo sapiens) (Q99828 whole entry, looked up): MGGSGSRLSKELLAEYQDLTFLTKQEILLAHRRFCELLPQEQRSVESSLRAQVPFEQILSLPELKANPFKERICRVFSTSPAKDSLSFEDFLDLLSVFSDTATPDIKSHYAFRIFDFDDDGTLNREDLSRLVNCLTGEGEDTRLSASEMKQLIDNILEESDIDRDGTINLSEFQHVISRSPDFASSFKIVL
Description: Assay Provider: Ulhas P. Naik, PhD
Sidney Kimmel Medical College
Thomas Jefferson University, Philadelphia, PA
Primary function of platelets is to maintain hemostasis. At the site of vascular injury, platelets adhere to adhesive proteins such as collagen and von Willebrand factor. Adherent platelets are activated and generate soluble platelet agonists such as thrombin, ADP and thromboxane A2. Following exposure of circulating platelets to these agonists, results in platelet shape change, granule secretion and activation of platelet integrin alphaIIb-beta3. Ligand binding to activated integrin alphaIIb-beta3 triggers outside-in signaling, leading to platelet aggregation, stabilization of platelet plug, and clot retraction. Upon atherosclerotic plaque rupture also causes platelet plug formation, which underlies a number of cardiovascular diseases such as myocardial infraction and stroke. A number of anti-platelet drugs such as aspirin, clopidogrel, prasugrel, vorapaxar, and eptifibatide are currently available to prevent the thrombotic complications. However, these anti-platelet agents have several limitations including inherent variability in individual responses, developing resistance, and serious bleeding side effects. For these reasons they are not suitable for long-term protection. Based on the experiences with current anti-platelet drugs, it appears that the most useful therapeutic approach is to intersect the secondary responses such as integrin outside-in signaling or recruitment of platelets by TxA2 and secreted ADP. Compounds, which can largely preserve the primary hemostatic function of platelets but inhibit secondary response will be most desired therapeutic agents for treatment of cardiovascular disease.
CIB1 is a calcium integrin binding protein, which specifically interact with the alphaIIb subunit of integrin alphaIIb-beta3. Binding of CIB1 to alphaIIb regulates the outside-in signaling in platelets, which is needed for thrombus stabilization and thrombus growth. […] Therefore, we propose that discovery of a small molecule that can prevent the association of CIB1 and alphaIIb-beta3 will be a potential anti-platelet agent that can block the thrombus formation without undue effect on hemostasis.
To develop fluorescence polarization (FP) assay using fluorescently labeled alphaIIb peptide and CIB1 protein. Using FP assay characterize the binding affinity, competitive inhibition, and acceptable Z factor (0.5 to1) in order to perform the HTS to identify small molecule compound that can prevent CIB1 binding to platelet integrin alphaIIb-beta3. Active compounds were re-acquired and validated using confirmatory and counterscreens.
[1] […]
7; Detection; Ex 480/ Em 540; ViewLux Fluorescence Read […]
In the case of `OC[C@H]1O[C@@H](Oc2ccc(O)c3cccc(O)c23)[C@H](O)[C@@H](O)[C@@H]1O`, the Potency is reported as 11.2 µM (active). `CC(=O)c1c(O)cc2c(c1C)C(=O)CC(O)C2` (centres undefined) was tested, and the “activity change, negative = inhibition” value was -18.6%. `CC(=O)c1c(O)cc2cccc3c2c1CC(C)(O)O3` (centres undefined) was tested, and the Potency was 39.8 µM (active). For `CC[C@@H](c1ccc(F)c(F)c1)n1c(C(=O)OC)c(-c2ccno2)[nH]c1=S`, the “activity change, negative = inhibition” value was -12.4%.

Each compound was assayed against Calcium and integrin-binding protein 1 (Homo sapiens) (UniProt Q99828) (assay: Primary qHTS for Identification of Calcium Integrin Binding Protein 1 (CIB1) Competitor (AID 1508620;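 also: GST tagged CIB1 binding a fluorescein labelled alphaIIb integrin peptide tracer; top concentration of the series differs between compounds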)). Conditions: CIB1-GST / FITC-alphaIIb peptide fluorescence polarization; series mostly up to 57.7 µM; activity change, negative = inhibition: at the top concentration.
In short: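 Fluorescence polarization competition: GST-tagged CIB1 (1 uM final) preincubated with compound 15 min at room temperature, then FITC-labelled alphaIIb peptide (100 nM final) added. After 15 min at room temperature, polarization read at Ex 480/Em 540.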
For `CC(=O)OC(C)OC(=O)C(C)c1ccc(-c2ccccc2)c(F)c1` (centres undefined), the “activity change, negative = inhibition” value was -13.5% [at 114 µM]. For `CC[C@H](C)[C@@H]1NC(=O)[C@H](Cc2ccc(OC)cc2)NC(=O)CCCSC[C@@H](C(=O)N2CCC[C@H]2C(=O)N[C@@H](CC(C)C)C(=O)NCC(N)=O)NC(=O)[C@H](CC(N)=O)NC(=O)[C@H](CCC(N)=O)NC1=O` (Y(Me)IQNCPLG-NH2; linker N-5 via X6), the “activity change, negative = inhibition” value was 1.44%. `CC/C=C/CC1=C(CCCCCCCC(=O)O)CCC1=O` was tested, and the “activity change, negative = inhibition” value was -14.9% [at 114 µM]. For `Cc1onc(-c2ccccc2)c1C(=O)N[C@@H]1C(=O)N2[C@@H]1SC(C)(C)[C@@H]2C(=O)O`, the Potency was “inactive”. `CCOc1ccc(C(Nc2ccccn2)c2ccc3ccc(C)nc3c2O)cc1C` (centres undefined) was tested, and the “activity change, negative = inhibition” value was -5.69% [at 114 µM]. `CCC(C)(O)C(O)C(=O)OCc1ccc(O[C@@H]2O[C@H](CO)[C@@H](O)[C@H](O)[C@H]2O)c(OC)c1` (some centres undefined) was tested, and the “activity change, negative = inhibition” value was -6.18%. `CC(/C=C/[C@]1(O)[C@@]2(C)CO[C@@]1(C)C[C@@H](O)C2)=C\C(=O)O[C@@H]1O[C@H](CO)[C@@H](O)[C@H](O)[C@H]1O` was tested, and the “activity change, negative = inhibition” value was 3.13%. `COC(=O)[C@@]1(O)C=CC[C@@H]2[C@@]3(C)C[C@@H](c4ccoc4)OC(=O)[C@H]3CC[C@]21C` was tested, and the “activity change, negative = inhibition” value was -1.71%. For `CCCn1cnc2c(NCc3ccccc3)nc(N[C@H](CC)CO)nc21`, the “activity change, negative = inhibition” value was -3.36% [at 114 µM]. `C[C@H]1[C@H](C)CC[C@]2(C(=O)O[C@@H]3O[C@H](CO)[C@@H](O)[C@H](O)[C@H]3O)CC[C@]3(C(=O)O)C(=CCC4[C@@]5(C)CC[C@H](O[C@@H]6O[C@H](CO)[C@@H](O)[C@H](O)[C@H]6O)C(C)(C)C5CC[C@]43C)[C@H]12` (some centres undefined) was tested, and the “activity change, negative = inhibition” value was 2.03% [at 30.2 µM]. In the case of `CN(C)c1cccc(-c2c3c(=O)n(-c4ccccc4Cl)[nH]c3cc(=O)n2C)c1`, the Potency is reported as “inactive”. For `NCc1ccc(OCCCc2sc(-c3ccc4c(c3)/C(=N/Nc3nc5ccccc5s3)CCC4)nc2C(=O)O)cc1`, the Potency was “inactive”. `C/C=C(/C)C(=O)O[C@H]1C=C(C)C[C@H](OC(=O)c2ccc(O)cc2)C2[C@](O)(C(C)C)CC[C@@]21C` (some centres undefined) was tested, and the “activity change, negative = inhibition” value was 2.38% [at 30.2 µM]. With `COC(=O)C1=COC(O[C@@H]2O[C@H](CO)[C@@H](O)[C@H](O)[C@H]2O)/C(=C\COC(=O)c2ccc(OC3OC(CO)C(O)C(O)C3O)c(OC)c2)C1CC(=O)OCCc1ccc(O)cc1` (some centres undefined) the “activity change, negative = inhibition” value was -3.12% [at 30.2 µM]. In the case of `CC1(C)CCC[C@@]2(C)[C@H]1[C@H](O)C=C1COC(=O)[C@@]12O`, the “activity change, negative = inhibition” value is reported as -12.5% [at 114 µM]. In the case of `CC(=O)NC(CCC(=O)O)C(=O)NCCc1ccc(O)cc1` (centres undefined), the “activity change, negative = inhibition” value is reported as -3.27% [at 114 µM]. For `CC(=O)O[C@@H]1[C@H]2[C@@H](OC(=O)c3ccccc3)[C@@H](C)C[C@]2(O)[C@H](OC(C)=O)[C@@]2(C)[C@@H]3CC(C)(C)C(=O)[C@]3(OC(C)=O)C[C@@]12C`, the “activity change, negative = inhibition” value was -5.2% [at 30.2 µM]. In the case of `COc1ccc2c3c1O[C@H]1C[C@@H](O)C=C[C@@]31CCN(C)C2`, the “activity change, negative = inhibition” value is reported as -1.05% [at 114 µM]. With `C[C@H]1CC[C@@]2(OC1)O[C@H]1CC3C4CC=C5C[C@H](O)C[C@@H](O[C@@H]6O[C@@H](C)[C@H](O)[C@@H](O)[C@H]6O[C@@H]6O[C@@H](C)[C@H](O)[C@@H](O)[C@H]6O)[C@]5(C)C4CC[C@]3(C)[C@H]1[C@@H]2C` (some centres undefined) the “activity change, negative = inhibition” value was 0.158% [at 30.2 µM]. `C=CC1(C)C=C2C(=O)CC3C(C)(C)CCCC3(C(=O)O)C2(O)CC1` (centres undefined) was tested, and the “activity change, negative = inhibition” value was -1.98%. In the case of `CC1(C)CC[C@]2(C(=O)O[C@@H]3O[C@H](CO)[C@@H](O)[C@H](O)[C@H]3O)CC[C@]3(C)C(=CCC4[C@@]5(C)C[C@@H](O)[C@H](O)C(CO)(CO)C5CC[C@]43C)C2[C@@H]1O` (some centres undefined), the “activity change, negative = inhibition” value is reported as -1% [at 30.2 µM]. `COC1=CC(=O)O[C@@H](CCc2ccccc2)[C@@H]1O` was tested, and the “activity change, negative = inhibition” value was 2% [at 114 µM]. `C[C@@H]1O[C@@H](O[C@H]2[C@H](OC(=O)C34CCC5(C)C(=CCC6C7(C)CC(O)C(O[C@@H]8O[C@H](C(=O)O)[C@@H](O)[C@H](O)[C@H]8O)C(C)(C(=O)O)C7CCC65C)C3CC(C)(C)CC4O)O[C@H](C)[C@@H](O)[C@@H]2O)[C@H](O)[C@@H](O[C@@H]2OC[C@](O)(CO)[C@H]2O[C@@H]2O[C@H](CO)[C@@H](O)[C@H](O)[C@H]2O)[C@H]1O` (some centres undefined) was tested, and the activity change, negative = inhibition was -1.08% [at 12.4 µM]. With `C/C=C(\C)C(=O)O[C@H]1[C@@H](O[C@]2(COC(=O)CC(C)C)O[C@H](COC(=O)C(C)C)[C@@H](OC(C)=O)[C@@H]2O)O[C@H](COC(C)=O)[C@@H](O)[C@@H]1O` the “activity change, negative = inhibition” value was 3.01% [at 30.2 µM]. With `COC(=O)C1=C[C@@H](O)[C@@H](O)[C@H](O[C@@H]2O[C@H](COC(=O)/C=C/c3ccccc3)[C@@H](O)[C@H](O)[C@H]2O)C1` the “activity change, negative = inhibition” value was -16.7%. For `CO[C@H]1C=C2C(CC[C@H](O[C@@H]3O[C@H](CO)[C@@H](O)[C@@H](O)[C@H]3O)C2(C)C)[C@]2(C)CC[C@]3(C)C([C@H](C)C(O)C(C=C(C)C)O[C@@H]4O[C@H](CO)[C@@H](O)[C@@H](O)[C@H]4O)CC[C@@]3(C)C12` (some centres undefined), the “activity change, negative = inhibition” value was 1.63% [at 30.2 µM]. In the case of `CC(CCC1(O)OC2CC3C4CCC5CC(O[C@@H]6O[C@H](CO)[C@@H](O)[C@H](O)[C@H]6O[C@@H]6OC[C@@H](O)[C@H](O)[C@H]6O)C(O)CC5(C)C4CCC3(C)C2C1C)CO[C@@H]1O[C@H](CO)[C@@H](O)[C@H](O)[C@H]1O` (some centres undefined), the “activity change, negative = inhibition” value is reported as -0.357% [at 30.2 µM]. For `C[C@@H]1C[C@H]2[C@@H]3CCC4=CC(=O)C=C[C@]4(C)[C@@]3(F)[C@@H](O)C[C@]2(C)[C@@]1(O)C(=O)COP(=O)(O)O`, the “activity change, negative = inhibition” value was 2.23% [at 114 µM]. `CN1Cc2c(N)cccc2C(c2ccccc2)C1` (centres undefined) was tested, and the “activity change, negative = inhibition” value was -4.39% [at 114 µM]. Work on `CC1OC(O[C@H]2[C@@H](O)C[C@@]3(C)C([C@H](O)C[C@]4(C)C3CC=C3C5CC(C)(C)CC[C@]5(C(=O)OC5OC(CO)C(O)C(O)C5OC5OCC(OC6OCC(OC7OCC(O)C(O)C7O)C(O)C6O)C(OC6OCC(O)(CO)C6O)C5O)CC[C@]34C)[C@]2(C)CO)C(O)C(O)C1O` (some centres undefined) yielded an activity change, negative = inhibition of -4.55% [at 12.4 µM]. Compound `C=CC(C)(O)CC/C=C(\C)C(=O)OCC1OC(OC2CCC3(C)C(CCC4(C)C3CC=C3C5CC(C)(C)C(O)CC5(C(=O)O)CCC34C)C2(C)C)C(O)C(OC2OC(CO)C(O)C(OC3OC(CO)C(O)C(OC4OC(COC5OC(CO)C(O)C(O)C5O)C(O)C(O)C4O)C3O)C2O)C1O` (centres undefined) has an activity change, negative = inhibition of 0.919% [at 12.4 µM]. In the case of `CC(C)=CCC[C@](C)(O[C@@H]1O[C@H](CO[C@@H]2OC[C@@H](O)[C@H](O)[C@H]2O)[C@@H](O)[C@H](O)[C@H]1O)[C@H]1CC[C@]2(C)[C@@H]1[C@H](O)C[C@@H]1[C@@]3(C)CC[C@H](O[C@@H]4O[C@H](CO)[C@@H](O)[C@H](O)[C@H]4O[C@@H]4O[C@H](CO)[C@@H](O)[C@H](O)[C@H]4O)C(C)(C)[C@@H]3CC[C@]12C`, the “activity change, negative = inhibition” value is reported as -1.61%. In the case of `COC(=O)C1C(c2ccc(O)cc2)C(C(=O)OC)C1c1ccc(O)cc1` (centres undefined), the “activity change, negative = inhibition” value is reported as 1.64%. For `O=C(/C=C/c1ccc(O)cc1)OC[C@]12O[C@H]1[C@@H](O)[C@@H]1C=CO[C@@H](O[C@@H]3O[C@H](CO)[C@@H](O)[C@H](O)[C@H]3O)[C@@H]12`, the “activity change, negative = inhibition” value was 1.29%. `COC1CC(=O)CCC(C)OC(=O)CC1O` (centres undefined) was tested, and the “activity change, negative = inhibition” value was -3% [at 114 µM].
